Laboratory results taken from PubChem BioAssay AID1016 (Sanford-Burnham Center for Chemical Genomics, 2008).
Out of some 200,000 compounds screened, about 330 (0.17%) were called active.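 How the source made its calls: active means activation factor of 2 or more at 20 µM, a signal rise over negative controls twice the positive control's; inactive means the rest.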 The sample as a whole holds a higher share of actives than the screen did.

System: alkaline phosphatase, intestinal [Bos taurus]
Assay: bovine intestinal alkaline phosphatase activators, primary screen, biochemical, bovine IAP, CDP-star luminescence (AID 1016)
Conditions: purified bovine IAP, 30 min, at 20 µM, stronger effect = higher value, fold of DMSO-control signal, blank-subtracted

Structure (SMILES)	activation factor
CCOc1ccc(C(O)Cc2nc3ccccc3n2C)cc1 (configuration not stated)	0.8 (inactive)
CSc1ccc(C(=O)C2CCCN(C(=O)c3ccc(C)nc3)C2)cc1 (configuration not stated)	1 (inactive)
CC(NC(=S)Nc1ccc(OC(F)F)cc1)c1ccc(F)cc1 (configuration not stated)	0.8 (inactive)
COC(=O)c1cccc([N+](=O)[O-])c1CS(=O)(=O)c1ccc(C)cc1	0.8 (inactive)
COc1cccc(N(Cc2nnc3n2CCCCC3)C(=O)Nc2ccccc2F)c1	1.1 (inactive)
COc1ccc(NC(=O)CN2CCN(S(=O)(=O)c3ccc(F)cc3)CC2)cc1Cl	0.9 (inactive)
COc1ccc(C2/C(=C(/O)c3ccccc3)C(=O)C(=O)N2c2ncccn2)cc1OC (configuration not stated)	1 (inactive)
O=C(O)CSCC(=O)Nc1cccc(C(F)(F)F)c1	0.9 (inactive)
Cc1sc2nc(COC(=O)C(NC(=O)c3ccc(Cl)cc3Cl)C(C)C)[nH]c(=O)c2c1C (configuration not stated)	0.7 (inactive)
O=[N+]([O-])c1cc(S(=O)(=O)Nc2cccc(Cl)c2)ccc1N=Nc1c(O)[nH]c2ccccc12	0.8 (inactive)
CC1Cc2nc(SCC(=O)Nc3ccccc3F)n(C)c(=O)c2S1 (configuration not stated)	1.1 (inactive)
Fc1ccccc1Cc1ccc(Cl)nn1	0.9 (inactive)
Cc1ccc(C(=O)Nc2sc(Cc3ccc4c(c3)OCO4)c(C)c2C(N)=O)cc1	0.9 (inactive)
CCOC(=O)c1nn(-c2ccccc2F)c2nc(Nc3ccccc3)cc(=O)n12	1 (inactive)
Cc1ccnc(NC(=O)Cn2ccc([N+](=O)[O-])n2)c1	1 (inactive)
CCc1ccc(C2C(C#N)=C(N)N(N3CCOCC3)C3=C2C(=O)CC(C)(C)C3)s1 (configuration not stated)	1 (inactive)
C/C(=C\c1ccco1)CN1CCC(N2CCC(C(=O)N3CCOCC3)CC2)CC1	1.1 (inactive)
Cc1cc(C)c(NC(=S)N2CCCC2C(=O)O)c(C)c1 (configuration not stated)	0.7 (inactive)
O=C(COC(=O)c1ccco1)NCc1ccc(Cl)cc1	1 (inactive)
Cc1ccc(Sc2ccncc2S(N)(=O)=O)cc1	0.5 (inactive)
CN(C)c1ccc(NC(=O)CSc2n[nH]c(-c3ccco3)n2)cc1	1 (inactive)

Structure (SMILES)	activation factor
Cc1cc(/C=C2/C(=N)N3C(=NC2=O)SN=C3S(C)(=O)=O)c(C)n1-c1ccccc1	1.1 (inactive)
Cc1ccc(-n2cnc3ncnc(-c4ccccc4)c32)cc1	1.1 (inactive)
CC(C)Nc1nnc(SCC(=O)/C=C2\N(C)c3ccccc3C2(C)C)s1	1.1 (inactive)
Cc1ccccc1OCC(=O)Nc1nc(C)c(C(=O)N(C)C)s1	1 (inactive)
Cc1c(NC(=O)CCC2CCCCC2)cc(C(=O)N2CCOCC2)cc1[N+](=O)[O-]	0.9 (inactive)
COCCn1c(=NC(=O)c2ccccc2[N+](=O)[O-])sc2cc(S(C)(=O)=O)ccc21	1.2 (inactive)
O=C(C1CCN(S(=O)(=O)c2ccc(Br)s2)CC1)N1CCN(C2CCCCC2)CC1	1.2 (inactive)
CS(=O)(=O)n1nc(-c2ccco2)nc1N	1.2 (inactive)
O=C(Nc1nnc(C2CC2)s1)C1=NN(C2CCS(=O)(=O)C2)C(=O)CC1 (configuration not stated)	1 (inactive)
CC(=O)c1sc(N/N=C/c2ccc(C(C)C)cc2)nc1C	0.9 (inactive)
O=C(CN1C(=O)/C(=C/c2ccccc2F)Sc2ccccc21)NCc1cccnc1	1.1 (inactive)
CCc1ccc(Nc2nnc(SCC(=O)c3ccc4c(c3)NC(=O)CO4)s2)cc1	1.2 (inactive)
COc1ccc(S(=O)(=O)N(C)CC(=O)N2CCCC2)cc1Cl	1 (inactive)
O=C(CN1CCOCC1)Nc1c(Cl)cc(Cl)cc1Cl	1 (inactive)
CCOCCn1c(C(C)C)nc2ccccc21	0.9 (inactive)
CCOC(=O)c1c(NC(=O)Cn2nc(C(F)(F)F)cc2C)sc2c1CCC2	1 (inactive)
COc1cc(OC)c(-n2cc(-c3ccc(Cl)cc3)[nH]c2=O)cc1Cl	1 (inactive)
COc1ccc(-c2nc3cnccn3c2NC(C)(C)CC(C)(C)C)cc1O	1.2 (inactive)
O=C(COC(=O)c1cccc(Br)c1)Nc1cccc2c1C(=O)c1ccccc1C2=O	0.8 (inactive)
COc1ccc(F)c(-c2nc(CN3CCC(c4ccccc4)CC3)c(C)o2)c1	1.1 (inactive)
COc1ccc(OC)c(NC(=S)N2CCc3ccccc3C2)c1	1 (inactive)

Structure (SMILES)	activation factor
Cc1cccc(CSc2nnc(C)c(=O)n2N)c1	1.1 (inactive)
CCc1nnc(NC(=O)C2CC(=O)N(c3ccc4c(c3)OCCO4)C2)s1 (configuration not stated)	0.4 (inactive)
COc1cc(NC(=S)NCc2ccc(S(N)(=O)=O)cc2)cc(OC)c1	1 (inactive)
CC1(C)Cc2cccc(OCC(=O)N3CCN(c4ccc([N+](=O)[O-])cc4)CC3)c2O1	0.9 (inactive)
O=C1Nc2ccc([N+](=O)[O-])cc2C1=Nc1cccc(CO)c1	0.9 (inactive)
Cc1ccccc1C1=NC(C(F)(F)F)(C(F)(F)F)c2c(n(-c3ccc(F)cc3)c(=O)[nH]c2=O)N1	0.9 (inactive)
O=C(NN1C(=O)C2C3C=CC(O3)C2C1=O)c1ccncc1 (configuration not stated)	0.8 (inactive)
CN(c1ccccc1)S(=O)(=O)c1cccc(NC(=O)Cc2c(F)cccc2Cl)c1	0.9 (inactive)
Cc1ccc(S(=O)(=O)N2CCN(CC(=O)N/N=C/c3cc([N+](=O)[O-])ccc3Cl)CC2)cc1	0.5 (inactive)
COc1ccc(-n2c(C)cc(C(=O)CN3C(=O)NC4(CCc5ccccc54)C3=O)c2C)cc1 (configuration not stated)	1 (inactive)
COc1ccc(-c2nc(N)sc2C2(O)C(=O)Nc3c(Br)cc(F)cc32)cc1OC (configuration not stated)	1 (inactive)
CCCCCCCCc1c(O)nc(-n2[nH]c(C)c(CCO)c2=O)[nH]c1=O	1.2 (inactive)
COc1ccc(CCNC(=O)CSc2nc(-c3ccc(OC)c(OC)c3)ccc2C#N)cc1	2.1 (active)
CN(c1ccc(OCC(=O)OCC(=O)Nc2cccc([N+](=O)[O-])c2)cc1)S(=O)(=O)c1ccc(F)cc1	0.8 (inactive)
COc1ccc(CC(=O)Nc2ccc3c(c2)CCC3)cc1S(=O)(=O)N1CCOCC1	1 (inactive)
Cc1ccc(S(=O)(=O)N(C)C)cc1NC(=O)/C=C/c1cccs1	0.9 (inactive)
O=C(CNC(=O)c1cc(=O)[nH]c2ccccc12)Nc1ccc(F)c(F)c1	0.9 (inactive)
COC(=O)C1=NN(c2ccccc2)C2C(=O)N(c3ccccc3OC)C(=O)C12 (configuration not stated)	0.9 (inactive)
Cc1cc(Br)ccc1SCC(=O)OCC(=O)NCc1ccc2c(c1)OCO2	0.8 (inactive)
Oc1c(C(c2ccccn2)N2CCOCC2)ccc2cccnc12 (configuration not stated)	2 (active)
